PubChem BioAssay (NCI)
This is part of a sample that, as a whole, favours compounds with a hit. Of some 83,000 tested, about 20% had one in any assay.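 Percent growth is the endpoint: 0 to 100 indicates growth inhibition (40 means 60% inhibition), 0 means no net growth, and negative values indicate cell death.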 Values without a mark were called inactive. Calls of active or inactive are those of the source. Rule for the calls: active = growth percent below 10; inactive = the rest.

Legend:
Experiment in all cases: NCI-60 one-dose screen, 48 h (100 = growth as untreated, 0 = no growth, -100 = all killed)
Conditions in all cases: 10 µM unless noted
[1] = test system: DU-145 prostate
[2] = test system: K-562 leukemia
[3] = test system: MALME-3M melanoma
[4] = test system: MDA-MB-231 breast
[5] = test system: RXF 393 renal
[6] = test system: SF-268 CNS
[7] = test system: SF-295 CNS
[8] = test system: SF-539 CNS
[9] = test system: UACC-257 melanoma
[10] = test system: M14 melanoma
[11] = test system: HCT-15 colon
[12] = test system: HT29 colon
[13] = test system: SNB-75 CNS
[14] = test system: SNB-19 CNS
[15] = test system: U251 CNS
[16] = test system: PC-3 prostate
[17] = test system: SK-MEL-5 melanoma
[18] = test system: UACC-62 melanoma
[19] = test system: LOX IMVI melanoma
[20] = test system: SK-MEL-28 melanoma

SMILES	growth [1]	growth [2]	growth [3]	growth [4]	growth [5]	growth [6]	growth [7]	growth [8]	growth [9]	growth [10]	growth [11]	growth [12]	growth [13]	growth [14]	growth [15]	growth [16]	growth [17]	growth [18]	growth [19]	growth [20]
C=CC1=C[C@@H]2[C@@H]3O[C@]4(CC[C@H](O4)[C@@H](C)C[C@@H](O)C3=O)C[C@H](O)C3=NCC[C@@]32CC1	-26.7% (active)	5.48% (active)	-82.2% (active)	-29.2% (active)	-67.3% (active)	-35.8% (active)	-35.9% (active)	-43.6% (active)	-31.5% (active)	-79% (active)	-13.9% (active)	-13.6% (active)	-95.8% (active)	-16.2% (active)	-7% (active)	-20.1% (active)	-90.2% (active)	-68.3% (active)	-59.9% (active)	-59.8% (active)
CCOC(=O)[C@@H](C)C[C@H](Cc1ccccc1)NC(=O)c1nc([C@@H](C[C@H](C(C)C)N(C)C(=O)[C@@H](NC(=O)[C@H]2CCCCN2C)C(C)C)OC(C)=O)sc1CCOCc1ccccc1	-27.3% (active)	-31.4% (active)	-77.4% (active)	-49.8% (active)	-14.2% (active)	-38% (active)	-33.6% (active)	-69.2% (active)	-7.85% (active)	-57.1% (active)	-30.5% (active)	-50.7% (active)	-11.2% (active)	4.69% (active)	-32.4% (active)	5.66% (active)	-39.7% (active)	4.15% (active)	-54.4% (active)	-23.7% (active)
O=[N+]([O-])c1cc(I)cc([N+](=O)[O-])c1	105%	97.9%	101%	95.7%	111%	94.2%	110%	101%	98%	98.8%	90.2%	109%	93.2%	113%	107%	92.5%	95.2%	103%	91.8%	116%
CC(C)CCC1(CCCl)C(=O)NC(=O)NC1=O	107%	116%	95.3%	101%	98.1%	109%	96.2%	100%	91.1%	96.7%	98.9%	109%	85.3%	97.7%	94.4%	98.8%	97.4%	97.6%	97%	98.4%
COc1cc(/C=C/[N+](=O)[O-])cc(OC)c1	-63% (active)	0.863% (active)	24.1%	13.4%	-90% (active)	25.7%	46.5%	-72.2% (active)	-16.4% (active)	-30.1% (active)	-44.5% (active)	-25.6% (active)	25.1%	24.6%	-50.9% (active)	-25.4% (active)	8.23% (active)	2.61% (active)	-93.9% (active)	-16.9% (active)
C#Cc1ccc2c(c1)C(c1ccccc1F)=NCC(=O)N2C	69.9%	16.7%	76.7%	50.6%	73.8%	56.3%	35.6%	53%	67.1%	16.9%	28%	15.7%	51.7%	49%	39.7%	55.8%	29.9%	31.3%	47.5%	63.8%
CC(C)COC(C[N+](=O)[O-])C(Cl)(Cl)Cl (stereo not given)	119%	99.9%	123%	111%	115%	105%	113%	106%	96.1%	105%	105%	106%	90.4%	106%	95.7%	91%	112%	101%	103%	99.4%
CCOC(=O)[C@@H](C)C[C@H](Cc1ccccc1)NC(=O)c1csc([C@@H](C[C@H](C(C)C)N(C)C(=O)[C@@H](NC(=O)[C@H]2CCCCN2C)C(C)(C)CC)OC(C)=O)n1	0.285% (active)	5.03% (active)	11.9%	-1.28% (active)	23.5%	12.3%	-4.66% (active)	-28.4% (active)	48.1%	-26.8% (active)	8.77% (active)	-4.94% (active)	-5.95% (active)	17.6%	9.55% (active)	24.1%	-15.3% (active)	33.1%	14.3%	38.6%
O=C1CNC(c2ccccc2)c2cc(Cl)ccc2N1 (stereo not given)	100%	93.8%	90.6%	94.9%	99.2%	98.7%	103%	104%	94.9%	99.4%	105%	80.4%	85.6%	96.6%	105%	99.3%	101%	93.4%	96.3%	116%
C[C@@]1(CCCCCCCCCc2ccc(O)cc2)C[C@]2(C)OC(=O)C[C@@H]2OO1	130%	70%	105%	105%	120%	123%	91.9%	139%	102%	99.8%	83.7%	102%	95%	96.6%	92.8%	61.7%	105%	95.2%	-81.2% (active)	99.5%
CC12CC=CCC1CCC1C2CCC2(C)C(c3ccc(=O)oc3)CCC12O (stereo not given)	-98% (active)	3.02% (active)	-51.8% (active)	-4.41% (active)	-46.5% (active)	-62.2% (active)	-36.7% (active)	-93.7% (active)	-52.8% (active)	-28% (active)	-66.3% (active)	-44.7% (active)	-61.7% (active)	-98.3% (active)	-73.3% (active)	-6.92% (active)	-47.5% (active)	-72.9% (active)	-78% (active)	-33.8% (active)
CC1(C)CN1P(=O)(N1CC1(C)C)N1CC1(C)C (stereo not given)	121%	109%	110%	107%	119%	106%	115%	109%	89.3%	98.8%	112%	120%	72.7%	105%	98.2%	99.1%	117%	98%	103%	99.5%
Nc1c(F)cc(-c2nc3cc(F)ccc3[se]2)cc1F	99.8%	85.8%	101%	54.6%	105%	91.4%	87.8%	96.3%	101%	90%	22%	46.4%	92.2%	104%	93.6%	72.1%	56.1%	66.5%	89.3%	116%
CC[C@@H]1[C@@H](C)O[C@@](O)([C@@H](C)[C@H](O)[C@H](C)[C@H]2OC(=O)/C=C/C=C/[C@H](C)[C@@H]([C@@H](C)[C@@H](O)[C@H](C)[C@@]3(O)C[C@@H](O[C@H]4C[C@@H](O)[C@H](O)C(C)O4)[C@H](CC)[C@@H](C)O3)OC(=O)/C=C/C=C/[C@@H]2C)C[C@H]1O[C@@H]1C[C@@H](O)[C@H](O)C(C)O1 (stereo not given in full)	-97.5% (active)	-71.6% (active)	-97% (active)	-68.3% (active)	-96.7% (active)	-86.3% (active)	-86.5% (active)	-96.8% (active)	-89.5% (active)	-83.9% (active)	-84.4% (active)	-84% (active)	-97.6% (active)	-81.6% (active)	-92.8% (active)	-88.4% (active)	-96.2% (active)	-73.3% (active)	-94% (active)	-92.1% (active)
O=[N+]([O-])c1c(Br)sc(Br)c1[N+](=O)[O-]	46.9%	3.25% (active)	-41.5% (active)	14.2%	-75.5% (active)	85.7%	99%	-12.3% (active)	-0.992% (active)	-18.9% (active)	-13.9% (active)	-58% (active)	63.1%	76%	-31% (active)	67.5%	51.4%	-1.09% (active)	-65.3% (active)	57.3%
